Measured values: the supplement of paper PMC11732987, “Enantioselective OTUD7B fragment discovery through chemoproteomics screening and high-throughput optimisation” (Communications Chemistry, 2025)

Legend:
Experiment in all cases: log2 ratio of Biotin-Ahx-Ub-VS probe labelling (fragment/DMSO); higher = less target engagement (more negative = stronger competition), active = hit call of the paper (q ≤ 0.05, log2 ratio ≤ -1)
Settings in all cases: compound concentration: 200 uM; treatment time: 3 h
[1] = molecular target: T1, USP19 (UniProt O94966)
T1 sequence (whole entry): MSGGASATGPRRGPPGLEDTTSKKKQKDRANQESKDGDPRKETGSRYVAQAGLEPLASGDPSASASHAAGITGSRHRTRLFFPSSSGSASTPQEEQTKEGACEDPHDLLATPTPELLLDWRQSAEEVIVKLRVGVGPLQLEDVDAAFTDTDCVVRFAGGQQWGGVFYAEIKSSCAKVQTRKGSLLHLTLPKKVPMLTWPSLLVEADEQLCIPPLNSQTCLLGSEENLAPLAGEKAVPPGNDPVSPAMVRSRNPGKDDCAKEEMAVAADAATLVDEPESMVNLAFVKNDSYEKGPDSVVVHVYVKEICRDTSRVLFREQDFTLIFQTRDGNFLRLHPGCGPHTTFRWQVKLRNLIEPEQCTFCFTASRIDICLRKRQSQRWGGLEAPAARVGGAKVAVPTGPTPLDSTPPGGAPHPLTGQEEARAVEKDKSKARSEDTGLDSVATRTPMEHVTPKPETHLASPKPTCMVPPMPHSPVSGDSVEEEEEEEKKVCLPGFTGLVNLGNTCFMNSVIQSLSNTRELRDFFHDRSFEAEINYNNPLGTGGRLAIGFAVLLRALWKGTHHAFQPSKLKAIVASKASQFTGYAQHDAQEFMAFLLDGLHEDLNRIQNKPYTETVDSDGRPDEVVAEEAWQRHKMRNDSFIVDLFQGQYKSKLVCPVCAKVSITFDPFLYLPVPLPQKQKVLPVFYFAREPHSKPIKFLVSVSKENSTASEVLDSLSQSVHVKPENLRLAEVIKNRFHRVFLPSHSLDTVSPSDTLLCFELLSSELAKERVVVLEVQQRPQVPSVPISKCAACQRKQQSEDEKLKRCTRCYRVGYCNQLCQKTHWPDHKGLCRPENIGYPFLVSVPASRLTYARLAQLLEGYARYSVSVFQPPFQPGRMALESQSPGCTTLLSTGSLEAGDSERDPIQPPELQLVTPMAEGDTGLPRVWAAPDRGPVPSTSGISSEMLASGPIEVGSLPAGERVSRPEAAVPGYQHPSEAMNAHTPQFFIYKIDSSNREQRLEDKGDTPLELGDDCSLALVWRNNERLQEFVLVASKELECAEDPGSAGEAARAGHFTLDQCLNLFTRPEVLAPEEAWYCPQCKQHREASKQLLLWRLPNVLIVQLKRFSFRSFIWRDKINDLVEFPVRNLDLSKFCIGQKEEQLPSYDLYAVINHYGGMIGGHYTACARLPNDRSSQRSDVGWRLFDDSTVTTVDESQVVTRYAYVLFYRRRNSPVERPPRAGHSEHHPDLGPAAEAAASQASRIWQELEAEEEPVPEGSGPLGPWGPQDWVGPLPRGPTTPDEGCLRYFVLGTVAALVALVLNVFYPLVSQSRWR
How it was run: (§1)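 HEK293T lysate in Tris/CHAPS/IGEPAL buffer with protease inhibitors (495 µg per sample) was given fragment at 200 µM or vehicle for 3 h, in triplicate. It then received Biotin-Ahx-Ub-VS at 0.5 µM final for 1 h. Labelled DUBs were NeutrAvidin-enriched, digested with LysC and trypsin, and run by diaPASEF LC-MS/MS. Values are average log2 fragment/vehicle ratios by unpaired t-test on global-median-normalised Spectronaut quantities of proteins with ≥2 unique peptides.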

[2] = molecular target: T2, USP22 (UniProt Q9UPT9)
T2 sequence (whole entry): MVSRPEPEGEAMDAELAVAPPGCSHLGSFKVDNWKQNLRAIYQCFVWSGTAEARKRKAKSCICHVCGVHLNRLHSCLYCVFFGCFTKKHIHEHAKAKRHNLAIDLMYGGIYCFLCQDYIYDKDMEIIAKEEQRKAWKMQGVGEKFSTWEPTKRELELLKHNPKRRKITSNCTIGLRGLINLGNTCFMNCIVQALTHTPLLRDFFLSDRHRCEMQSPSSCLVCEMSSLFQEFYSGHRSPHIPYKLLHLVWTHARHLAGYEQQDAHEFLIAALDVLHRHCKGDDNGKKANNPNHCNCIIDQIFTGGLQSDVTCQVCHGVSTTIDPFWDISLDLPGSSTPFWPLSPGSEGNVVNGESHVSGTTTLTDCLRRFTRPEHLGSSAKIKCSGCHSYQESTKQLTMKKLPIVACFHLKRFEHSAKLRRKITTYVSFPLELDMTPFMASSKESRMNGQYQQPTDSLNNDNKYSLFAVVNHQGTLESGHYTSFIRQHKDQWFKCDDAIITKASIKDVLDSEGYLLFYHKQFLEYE
How it was run: as §1

[3] = molecular target: USP24 (UniProt Q9UPU5)
Sequence of USP24 (Q9UPU5 whole entry): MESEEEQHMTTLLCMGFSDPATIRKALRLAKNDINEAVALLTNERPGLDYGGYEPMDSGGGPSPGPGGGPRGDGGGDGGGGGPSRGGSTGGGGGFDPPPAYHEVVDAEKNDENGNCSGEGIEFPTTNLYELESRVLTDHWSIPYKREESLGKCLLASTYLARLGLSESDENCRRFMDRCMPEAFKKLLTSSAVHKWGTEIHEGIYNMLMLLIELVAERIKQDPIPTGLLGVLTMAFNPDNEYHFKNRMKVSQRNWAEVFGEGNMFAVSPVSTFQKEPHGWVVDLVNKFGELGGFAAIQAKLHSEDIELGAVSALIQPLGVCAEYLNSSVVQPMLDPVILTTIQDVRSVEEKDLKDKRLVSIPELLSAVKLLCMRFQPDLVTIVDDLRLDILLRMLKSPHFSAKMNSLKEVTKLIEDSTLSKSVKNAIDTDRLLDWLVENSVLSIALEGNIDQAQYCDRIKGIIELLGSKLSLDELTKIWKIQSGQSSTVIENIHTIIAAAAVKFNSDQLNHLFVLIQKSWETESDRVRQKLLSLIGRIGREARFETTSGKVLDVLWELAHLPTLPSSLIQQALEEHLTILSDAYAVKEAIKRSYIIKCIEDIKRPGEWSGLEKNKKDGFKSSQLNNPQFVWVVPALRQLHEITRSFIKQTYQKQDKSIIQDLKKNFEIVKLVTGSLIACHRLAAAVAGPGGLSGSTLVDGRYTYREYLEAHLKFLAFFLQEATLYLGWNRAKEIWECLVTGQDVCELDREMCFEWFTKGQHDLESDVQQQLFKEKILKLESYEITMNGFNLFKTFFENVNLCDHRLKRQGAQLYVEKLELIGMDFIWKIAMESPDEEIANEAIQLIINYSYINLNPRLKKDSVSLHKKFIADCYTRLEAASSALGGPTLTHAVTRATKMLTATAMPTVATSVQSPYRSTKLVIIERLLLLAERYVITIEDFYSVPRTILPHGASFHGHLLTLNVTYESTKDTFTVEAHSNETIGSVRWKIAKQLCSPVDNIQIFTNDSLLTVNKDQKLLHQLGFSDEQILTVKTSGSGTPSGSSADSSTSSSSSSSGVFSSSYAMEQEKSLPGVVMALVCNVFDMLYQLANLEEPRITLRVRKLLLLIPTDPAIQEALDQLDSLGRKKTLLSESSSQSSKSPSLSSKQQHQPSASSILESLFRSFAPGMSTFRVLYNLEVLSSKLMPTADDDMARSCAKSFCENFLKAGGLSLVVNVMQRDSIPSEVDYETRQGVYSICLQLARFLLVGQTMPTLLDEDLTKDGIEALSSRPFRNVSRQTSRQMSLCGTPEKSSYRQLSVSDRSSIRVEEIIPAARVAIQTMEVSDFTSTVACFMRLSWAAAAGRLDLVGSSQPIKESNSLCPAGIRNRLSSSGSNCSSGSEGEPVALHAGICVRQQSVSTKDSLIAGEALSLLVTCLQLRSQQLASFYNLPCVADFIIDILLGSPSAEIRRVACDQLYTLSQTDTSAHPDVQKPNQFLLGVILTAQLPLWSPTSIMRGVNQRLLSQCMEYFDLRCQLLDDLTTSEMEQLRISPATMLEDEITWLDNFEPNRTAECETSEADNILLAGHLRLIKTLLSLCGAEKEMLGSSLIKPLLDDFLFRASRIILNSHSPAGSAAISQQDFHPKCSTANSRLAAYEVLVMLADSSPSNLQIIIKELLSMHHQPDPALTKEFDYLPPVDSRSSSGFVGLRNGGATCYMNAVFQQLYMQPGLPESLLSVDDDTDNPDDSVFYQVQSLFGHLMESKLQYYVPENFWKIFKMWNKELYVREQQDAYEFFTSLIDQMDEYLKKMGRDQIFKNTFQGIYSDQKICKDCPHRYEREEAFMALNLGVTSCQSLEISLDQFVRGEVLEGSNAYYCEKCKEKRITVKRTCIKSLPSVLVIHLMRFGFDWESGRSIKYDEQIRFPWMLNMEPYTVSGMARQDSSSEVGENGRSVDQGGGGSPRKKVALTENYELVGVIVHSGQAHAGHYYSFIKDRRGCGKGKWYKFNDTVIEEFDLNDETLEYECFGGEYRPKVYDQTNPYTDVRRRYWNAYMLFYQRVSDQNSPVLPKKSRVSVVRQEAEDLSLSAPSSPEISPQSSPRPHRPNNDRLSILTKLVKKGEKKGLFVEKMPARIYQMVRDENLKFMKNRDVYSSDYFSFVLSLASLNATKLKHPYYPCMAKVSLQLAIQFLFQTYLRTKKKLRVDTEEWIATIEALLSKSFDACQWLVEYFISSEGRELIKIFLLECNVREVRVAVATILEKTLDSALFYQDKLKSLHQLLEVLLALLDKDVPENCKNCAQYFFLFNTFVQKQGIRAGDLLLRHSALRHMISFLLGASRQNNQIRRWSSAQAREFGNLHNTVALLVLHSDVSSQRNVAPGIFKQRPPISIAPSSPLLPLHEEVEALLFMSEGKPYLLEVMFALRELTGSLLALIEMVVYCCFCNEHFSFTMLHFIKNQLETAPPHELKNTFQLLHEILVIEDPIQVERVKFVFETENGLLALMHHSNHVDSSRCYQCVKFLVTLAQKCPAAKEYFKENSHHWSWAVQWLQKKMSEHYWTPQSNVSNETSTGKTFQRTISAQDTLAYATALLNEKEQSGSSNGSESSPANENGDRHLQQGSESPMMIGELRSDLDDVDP
How it was run: as §1

[4] = molecular target: T3, USP25 (UniProt Q9UHP3)
T3 sequence (whole entry): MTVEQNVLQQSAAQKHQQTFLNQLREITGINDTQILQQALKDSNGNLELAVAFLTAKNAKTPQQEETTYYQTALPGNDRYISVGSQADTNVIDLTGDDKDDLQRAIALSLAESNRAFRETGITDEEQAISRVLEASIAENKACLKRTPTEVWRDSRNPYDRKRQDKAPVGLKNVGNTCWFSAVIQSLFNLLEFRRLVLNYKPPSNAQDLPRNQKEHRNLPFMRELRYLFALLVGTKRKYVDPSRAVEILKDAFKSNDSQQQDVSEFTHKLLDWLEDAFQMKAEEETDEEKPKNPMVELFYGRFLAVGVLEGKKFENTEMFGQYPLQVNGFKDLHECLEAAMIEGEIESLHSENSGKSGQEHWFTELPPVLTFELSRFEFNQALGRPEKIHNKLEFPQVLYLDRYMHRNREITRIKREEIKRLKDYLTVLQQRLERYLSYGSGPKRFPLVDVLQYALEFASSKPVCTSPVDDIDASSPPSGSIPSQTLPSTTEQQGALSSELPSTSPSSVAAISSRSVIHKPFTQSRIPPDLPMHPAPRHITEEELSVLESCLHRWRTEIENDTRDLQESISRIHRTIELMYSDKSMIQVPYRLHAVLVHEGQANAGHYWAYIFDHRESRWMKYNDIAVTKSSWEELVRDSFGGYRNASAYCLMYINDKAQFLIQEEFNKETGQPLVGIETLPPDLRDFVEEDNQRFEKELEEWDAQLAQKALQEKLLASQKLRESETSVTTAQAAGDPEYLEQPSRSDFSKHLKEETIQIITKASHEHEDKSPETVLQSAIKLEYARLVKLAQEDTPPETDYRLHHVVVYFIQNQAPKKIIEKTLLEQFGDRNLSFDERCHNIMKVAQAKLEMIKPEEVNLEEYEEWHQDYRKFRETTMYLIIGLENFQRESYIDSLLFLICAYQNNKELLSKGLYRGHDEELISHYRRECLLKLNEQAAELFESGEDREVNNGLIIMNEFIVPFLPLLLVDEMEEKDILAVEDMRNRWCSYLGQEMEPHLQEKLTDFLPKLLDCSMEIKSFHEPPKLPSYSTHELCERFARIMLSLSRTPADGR
How it was run: as §1

[5] = molecular target: T4, USP28 (UniProt Q96RU2)
T4 sequence (whole entry): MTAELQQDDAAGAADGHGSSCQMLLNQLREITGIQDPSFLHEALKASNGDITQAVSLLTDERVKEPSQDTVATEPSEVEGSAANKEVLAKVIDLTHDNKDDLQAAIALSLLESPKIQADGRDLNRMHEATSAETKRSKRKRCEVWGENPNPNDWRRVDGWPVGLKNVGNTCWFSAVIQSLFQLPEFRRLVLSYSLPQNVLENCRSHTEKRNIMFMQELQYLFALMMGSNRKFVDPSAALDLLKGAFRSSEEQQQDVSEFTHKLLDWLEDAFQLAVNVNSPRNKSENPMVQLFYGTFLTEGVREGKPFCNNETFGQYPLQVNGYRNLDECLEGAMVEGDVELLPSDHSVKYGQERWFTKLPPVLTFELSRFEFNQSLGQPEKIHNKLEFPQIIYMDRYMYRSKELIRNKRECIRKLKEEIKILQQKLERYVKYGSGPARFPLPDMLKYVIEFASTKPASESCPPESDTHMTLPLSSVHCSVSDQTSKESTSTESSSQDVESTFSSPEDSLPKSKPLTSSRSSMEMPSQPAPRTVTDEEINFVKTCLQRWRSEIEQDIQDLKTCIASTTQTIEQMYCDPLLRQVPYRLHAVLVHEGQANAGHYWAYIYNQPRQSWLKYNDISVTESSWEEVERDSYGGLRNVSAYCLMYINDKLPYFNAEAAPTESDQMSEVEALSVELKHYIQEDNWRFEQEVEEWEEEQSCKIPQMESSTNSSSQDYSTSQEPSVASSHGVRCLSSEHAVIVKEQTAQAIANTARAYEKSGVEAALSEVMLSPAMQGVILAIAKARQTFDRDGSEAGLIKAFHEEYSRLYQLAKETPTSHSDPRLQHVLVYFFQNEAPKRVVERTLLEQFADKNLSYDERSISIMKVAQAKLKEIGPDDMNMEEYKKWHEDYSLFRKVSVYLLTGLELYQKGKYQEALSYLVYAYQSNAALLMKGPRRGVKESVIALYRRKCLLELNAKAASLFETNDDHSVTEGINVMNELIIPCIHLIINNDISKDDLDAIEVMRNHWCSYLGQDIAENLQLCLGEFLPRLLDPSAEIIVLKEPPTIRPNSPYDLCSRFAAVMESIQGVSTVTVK
How it was run: as §1

Measured: log2 ratio of Biotin-Ahx-Ub-VS probe labelling

Cl.O=C(CCl)NCc1ccnc(Oc2ccccc2F)c1
inactive: [1] -0.111 | [2] -0.353 | [3] -0.349 | [4] -0.678 | [5] -0.558
